The campaign covered roughly 2,300 compounds. About 790 (34%) were called active. Some of the results follow. Results with a measured potency or affinity are listed apart. Unmarked numbers belong to inactive results. How the calls were made is not given here.
Assay: THP-1 cell cytotoxicity, dose response, cytotoxicity control for non-replicating M. tuberculosis project (AID 489025)
Conditions: THP-1 cell viability; series mostly up to 40 µM; viability: at the top concentration

| Structure (SMILES) | viability |
| --- | --- |
| O=C(NCCc1cccc(Cl)c1)c1cc2ccccc2oc1=O | 111% |
| O=C(O)c1ccc(-n2nc(C(F)(F)F)c3c2CCCC3)cc1 | 118% |
| O=C(COc1ccc2ccccc2c1)Nc1ccncc1 | 101% |
| S=c1[nH]cnc2sc(-c3ccccc3)cc12 | 75.2% |
| Clc1ccccc1OCc1nnc(-c2ccccc2)o1 | 83.9% |
| CCn1c(-c2ccco2)nc2ccccc21 | 121% |
| CCOC(=O)c1csc(COc2ccccc2Cl)n1 | 111% |
| COc1cccc(COC(=O)CCNC(=O)c2ccc(Br)cc2)c1OC | 113% |
| CC(=O)c1ccc(NC(=O)C(Cc2ccccc2)n2cccc2)cc1 (stereo not drawn) | 115% |
| Cc1cc(NC(=O)COc2ccccc2)ccc1Cl | 85.1% |
| O=C(Nc1nnc(C2=COCCO2)o1)c1ccc(Cc2ccccc2)cc1 | 78.6% |
| Cc1ccsc1C(=O)OCC(=O)Nc1nnc(-c2ccccc2)o1 | 103% |
| Cc1cc(C)c(OCC(=O)Nc2nnc(-c3ccco3)o2)c(C)c1 | 120% |
| O=C(NC1CCCC1)c1cc(-c2cccs2)on1 | 85.4% |
| CCOc1cc(-c2nnc(NC(=O)c3ccco3)o2)cc(OCC)c1OCC | 76.8% |
| CCc1ccc(NC(=O)CCc2ccc(C)o2)cc1 | 99% |
| C=CCn1c(O)c(C(C)=Nc2ccc(C(=O)OCC)cc2)c(=O)[nH]c1=O | 104% |
| Oc1ccc2cc(Br)ccc2c1CN1CCCC1 | 95.8% |
| Cc1ccc(S(=O)(=O)NCC(=O)OCCOc2cccc(Cl)c2)cc1 | 116% |
| O=C(Nc1nnc(-c2ccccc2Cl)o1)c1ccco1 | 85.8% |
| O=C(Nc1nnc(-c2ccccc2Cl)o1)c1cccnc1 | 82.8% |
| CC(C)OC(=O)c1cc(C(=O)c2cc(Cl)ccc2O)coc1=N | 101% |
| COc1c[nH]n(C2CCCCC2)c(=O)c1=O | 96.4% |
| Cc1ccc(N=N/C(=C\O)C(=O)c2ccncc2)cc1 | 74% |
| O=C(NNC1CC(=O)N(c2ccccc2)C1=O)c1ccco1 (stereo not drawn) | 115% |
| NC(=O)N/N=C/c1ccccc1OC(=O)c1cc2ccccc2oc1=O | 131% |

| Structure (SMILES) | viability |
| --- | --- |
| Cc1ccc(C(=O)N2N=C(CC(C)C)CC2(O)C(F)(F)F)o1 (stereo not drawn) | 101% |
| Cn1nnc(NC(=O)COc2ccc(C3CCCCC3)cc2)n1 | 104% |
| Cc1cc(O)c(-c2cc(O)c(C)cc2O)cc1O | 95.9% |
| COc1ccc(-c2nnc(SCC(C)C)o2)cc1 | 81.9% |
| COc1ccc(-c2nnc(NC(=O)C3=COCCO3)o2)cc1 | 102% |
| Cc1ccn2nc(S(=O)(=O)Nc3c(F)cccc3F)nc2n1 | 101% |
| COc1cccc(NC(=O)c2ccc(-c3ccc([N+](=O)[O-])cc3)o2)c1 | 98.6% |
| CC(=O)Nc1ccc(NC(=O)c2cc([N+](=O)[O-])cc([N+](=O)[O-])c2)cc1 | 102% |
| COc1ccc(CNC(=O)c2cc3cccc(O)c3oc2=N)cc1 | 107% |
| CCOC(=O)COc1ccc2c(=O)c(-c3ccccc3OC)coc2c1 | 114% |
| COC(=O)COc1ccc(-c2nn(C)c(=O)c3ccccc23)cc1 | 86.9% |
| O=C(CNC(=O)c1ccco1)OCc1ccc(C(=O)Oc2ccccc2)cc1 | 106% |
| CCOC(=O)CC(=O)Nc1ccc(C(=O)OCC)cc1 | 88.2% |
| CCOC(=O)c1ccc(NC2OC(=O)c3ccccc32)cc1 (stereo not drawn) | 110% |
| c1ccc(C2=Nc3ccccc3OC2)cc1 | 115% |
| CC(C)c1ccc(/C=N/NC(=O)c2ccccn2)cc1 | 91.5% |
| O=C(CCc1c[nH]c2ccccc12)Nc1ncccc1O | 126% |
| Cc1ccnc(NC(=O)CCc2c[nH]c3ccccc23)c1 | 74.2% |
| COc1cc(/C=N/NC(=O)c2ccccn2)ccc1OC(=O)c1cccs1 | 88.8% |
| O=C(N/N=C/c1ccccn1)c1ccccc1 | 70.2% |
| C/C(=N\Nc1ccc(Cl)cc1)c1ccccn1 | 93.5% |
| O=C(N/N=C/c1ccccn1)c1cccc(S(=O)(=O)Nc2ccccc2Cl)c1 | 87.6% |
| COc1cccc(/C=N/N2C(=O)CSC2=S)c1O | 112% |
| CCCC(C)C(=O)Nc1ccc(Cl)cn1 (stereo not drawn) | 114% |
| O=[N+]([O-])c1ccc(N2CCCCCC2)c2nonc12 | 112% |
| CC1CCCN(CCC(=O)c2ccc(Br)cc2)C1 (stereo not drawn) | 98.7% |

| Structure (SMILES) | viability |
| --- | --- |
| C/C(=N\Nc1cccc2cccnc12)c1ccccn1 | 79.8% |
| CC(OC(=O)c1ccc2c(=O)n3c(nc2c1)CCCCC3)C(=O)Nc1ccc(Cl)cn1 (stereo not drawn) | 80.8% |
| CCOC(=O)c1cc(-c2csc(COc3ccccc3)n2)on1 | 95.9% |
| COc1cc(Cl)cc(/C=N/NC(N)=O)c1O | 103% |
| Cn1cccc1/C=N/NC(=O)c1ccco1 | 102% |
| Cc1occc1C(=O)N/N=C/c1ccc[nH]1 | 82.8% |
| O=C(N/N=C/c1cn[nH]c1-c1ccccc1)c1ccco1 | 96.9% |
| O=C(OCc1ccc([N+](=O)[O-])cc1)c1cc2ccccc2oc1=O | 96.3% |
| Cc1cccc(NC(=O)c2cc3ccccc3oc2=O)c1 | 87.6% |
| Cc1cc(C)n(-c2ccc(C(=O)OCC(=O)Nc3cc(Cl)ccc3[N+](=O)[O-])cc2)n1 | 104% |
| COc1ccccc1/C=C/C=N/NC(=O)c1ccncc1 | 75.8% |
| COc1ccc(OC(=O)C2CC(=O)N(c3ccc(C)cc3)C2)cc1 (stereo not drawn) | 108% |
| O=C(COC(=O)c1cccs1)NCCC1=CCCCC1 | 96.1% |
| CCCCN(C)C(=O)c1cc2cc3ccc(OC)cc3nc2s1 | 85.8% |
| CN(CC(=O)Nc1ccc(C#N)cc1)Cc1ccc(Cl)c(Cl)c1 | 102% |
| Cc1ccnc(NC(=O)COc2ccc3c(c2)CCC3)c1 | 107% |
| Cc1cccnc1NC(=O)COc1ccc2oc3c(c2c1)CCCC3 | 79.2% |
| O=C(O)COc1ccc2occ(C(=O)c3ccccc3)c2c1 | 118% |
| Cc1onc(-c2ccccc2)c1C(=O)Nc1nnc(COc2ccc(Cl)cc2)s1 | 102% |
| O=C(N/N=C\c1ccco1)c1cncc(Br)c1 | 108% |
| CC(/C=C/c1ccco1)=N/NC(=O)c1ccc(C)nc1 | 94.9% |
| O=C(N/N=C/c1ccc([N+](=O)[O-])s1)c1ccncc1 | 102% |
| CC(=O)N1N=C(c2ccccc2)OC1c1ccc([N+](=O)[O-])s1 (stereo not drawn) | 99.8% |
| CNC(=S)N1CCN(c2c(F)cc3c(=O)c(C(=O)O)cn(C4CC4)c3c2OC)CC1C (stereo not drawn) | 110% |
| O=C(Oc1ccc(F)cc1)c1ccc2c(=O)n3c(nc2c1)CCC3 | 106% |
| CCN(CC)C(=O)c1sc2nc(-c3ccccc3)ccc2c1N | 72.4% |

From PubChem BioAssay AID489025 (Southern Research Specialized Biocontainment Screening …, 2010)
